Molecules are shown by their SMILES. Activity calls are given as the source filed them.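 The calls were made as follows: active = compound that made reporter-free parental cells show up as glowing objects under laser imaging, so likely a fluorescent false positive; inactive = the rest.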

The assay in a line: Parental Cell Counter Screen Assay for Epigenetic Modulators. Conditions: parental c127i cells, compound fluorescence imaging, 30 h. An excerpt:
NIH Molecular Libraries Screening Centers Network [MLSCN] NIH Chemical Genomics Center [NCGC] MLSCN Grant: 1 X01 MH079860-01 Assay Provider: Elisabeth D. Martinez, University of Texas SW Medical Center NCGC Assay Overview: This assay is a counter screen for the Locus Derepression (LDR) assay (PubChem AID 597). The LDR assay detects the derepression of a GFP reporter that is stably integrated in a region of the genome of murine c127i mammary cells that is presumably silenced. Compounds that cause derepression of the locus to express GFP are identified by enumerating GFP positive cells using a laser-scanning microplate cytometer. […] Compounds active in the parental c127i cells are likely fluorescent.
NCGC Assay Protocol Summary: Two hundred and fifty cells in 5 uL per well were dispensed into black, clear-bottom 1536-well plates. Twenty-three nL compound was transferred to the assay plate and cells were incubated 30 hours at 37 C. Medium was removed, cells were washed two times with PBS, and fluorescent cells were enumerated as objects between the sizes of 20 to 120 um width and depth using a laser-scanning microplate imager (Acumen Explorer Ex3, TTP Labtech).
A general note: A counterscreen serves to expose hits that act by an unwanted route or on another target.
As for `CC(C)C(=O)NC(c1cccs1)c1cc(Cl)c2cccnc2c1O` (stereo not given), the outcome was inactive.
Same read-out and setting: the value for `Oc1ccc(COCc2ccccc2)c2cccnc12` was “inactive”.
The same measure, in the same setting: the value for `CN1CCN(Cc2cc(Cl)c3cccnc3c2O)CC1` was “inactive”.
Consider `O=Nc1ccc(O)c2ncccc12`, for which the outcome was inactive.
Take `O=C(CSc1cccc2cccnc12)N1CCCC1`: the result was inactive.
The same measure, in the same setting: the value for `Cc1cc(C)n(-c2nc(N(C)C)nc(N(C)C)n2)n1` was “inactive”; that for `CC(/C=C/C(=O)NO)=C\[C@@H](C)C(=O)c1ccc(N(C)C)cc1` was “inactive”.
With `CC(C)C(=O)NC(c1ccco1)c1cc([N+](=O)[O-])c2cccnc2c1O` (stereo not given), the result was inactive.
On the same count and under the same terms, the value for `CCNc1nc(NCC)nc(-n2nc(C)cc2C)n1` was “inactive”; that for `COC(=O)c1cccc(NC(c2ccccn2)c2ccc3cccnc3c2O)c1` (stereo not given) was “inactive”; that for `COCc1cc(CN2CCN(C)CC2)c(O)c2ncccc12` was “inactive”.
On the same count and under the same terms, the value for `COc1cccc(C(=O)NC(c2ccco2)c2cc(Cl)c3cccnc3c2O)c1` (stereo not given) was “inactive”; that for `CC(C)C(=O)NC(c1ccco1)c1cc(Cl)c2cccnc2c1O` (stereo not given) was “inactive”.
Same read-out and setting: the value for `O=C(CSc1cccc2cccnc12)NCc1ccccc1` was “inactive”; that for `Cc1ccc2ccc(C(Nc3cccc(Cl)c3)c3ccccn3)c(O)c2n1` (stereo not given) was “inactive”; that for `Oc1c(C(Nc2ccccc2C(F)(F)F)c2ccccn2)ccc2cccnc12` (stereo not given) was “inactive”.
As to `CC(C)C(=O)NC(/C=C/c1ccccc1)c1cc([N+](=O)[O-])c2cccnc2c1O` (stereo not given), the outcome was inactive.
The same measure, in the same setting: the value for `COc1ccc(C(=O)NC(c2ccco2)c2cc(Cl)c3cccnc3c2O)cc1` (stereo not given) was “inactive”.
Same read-out and setting: the value for `CCN1CSC(=S)N(CC)C1` was “inactive”.
On the same count and under the same terms, the value for `O=C(Cc1ccccc1)NC(c1ccco1)c1ccc2cccnc2c1O` (stereo not given) was “inactive”; that for `CC(C)C(=O)NC(c1ccco1)c1ccc2cccnc2c1O` (stereo not given) was “inactive”; that for `Oc1c(C(Nc2ccccn2)c2ccco2)cc(Cl)c2cccnc12` (stereo not given) was “inactive”.
On to `CCCCC1CC1C(=O)Nc1ccc(OC)c(OC)c1` (stereo not given), for which the result was inactive.
Regarding `CCN(CC)c1ccc2cc(-c3nc4ccccc4[nH]3)c(=O)oc2c1`, the Potency was 410 nM [fluorescent] (active).
Take `CN(C)C(=O)CSc1cccc2cccnc12`: the outcome was inactive.
The same measure, in the same setting: the value for `c1cnn(-c2nc(N3CCOCC3)nc(N3CCOCC3)n2)c1` was “inactive”.
The same measure, in the same setting: the value for `COc1ccc(C)cc1NC(c1ccccn1)c1ccc2cccnc2c1O` (stereo not given) was “inactive”; that for `Cc1cc(C)n(-c2nc(NC(C)C)nc(NC(C)(C)C)n2)n1` was “inactive”.
On to `CC(C)C(=O)NC(c1ccc(N(C)C)cc1)c1ccc2cccnc2c1O` (stereo not given), for which the result was inactive.
Still for that read-out and setting: the value for `O=C(Oc1cccc2cccnc12)c1ccc(Br)o1` was “inactive”; that for `CN1C(=S)SC(c2ccccc2)N(C)C1c1ccccc1` (stereo not given) was “inactive”.
On the same count and under the same terms, the value for `c1ccc(Nc2nc(Nc3ccccc3)nc(-n3cccn3)n2)cc1` was “inactive”.
`Cc1cc(NC(c2ccccn2)c2ccc3cccnc3c2O)no1` (stereo not given): the result was inactive.
Same read-out and setting: the value for `CC(C)C(=O)NC(c1ccc(C(C)C)cc1)c1cc(Cl)c2cccnc2c1O` (stereo not given) was “inactive”; that for `CC(C)C(=O)NC(c1ccc(Cl)cc1Cl)c1ccc2cccnc2c1O` (stereo not given) was “inactive”.
Turning to `CCNc1nc(NCC)nc(-n2cc(C(=O)c3cc(Cl)ccc3O)cn2)n1`, the result was inactive.
Turning to `O=C(CC(c1ccco1)S(=O)(=O)c1ccccc1)c1ccc(F)cc1` (stereo not given), the outcome was inactive.
Consider `COc1ccc(C(NC(=O)C(C)C)c2ccc3cccnc3c2O)cc1` (stereo not given), for which the outcome was inactive.
Same read-out and setting: the value for `Cc1cc(C)n(-c2nc(NC(C)C)nc(NC(C)C)n2)n1` was “inactive”; that for `CCOCc1ccc(O)c2ncccc12` was “inactive”.

(Values after PubChem BioAssay AID990 (National Center for Advancing Translational Sciences (NCATS), 2007).)
